Source: the supplement of paper PMC10127200
Structures can show the parent of a compound that is named as a salt.

Tests used:
Assay in all cases: Euclidean distance of Cell Painting phenotypic profile (signed KS, 77 features) to DMSO centroid (dimensionless distance); 5 or 10 uM (library dependent); higher = stronger phenotypic change vs DMSO (phenoactivity)
Details in all cases: 48 h
786-O = test system: 786-O
In short: (§1)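 Five cancer lines and a healthy fibroblast line received library compounds at 10 or 5 uM (library-dependent, 0.1% DMSO final) for 48 h. Stained cells were imaged confocally at 20X (9 fields/well). Harmony extracted 77 features, each scored as a signed Kolmogorov-Smirnov statistic against same-plate vehicle wells. Profiles were plate-position corrected, correlation-weighted and replicate-averaged at the top dose. Phenoactivity is the Euclidean distance from each profile to the median vehicle profile.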

A549 = test system: A549
In short: as §1

DU145 = test system: DU145
In short: as §1

FB = test system: FB
In short: as §1

HEPG2 = test system: HEPG2
In short: as §1

OVCAR4 = test system: OVCAR4
In short: as §1

Compound	Euclidean distance (786-O)	Euclidean distance (A549)	Euclidean distance (DU145)	Euclidean distance (FB)	Euclidean distance (HEPG2)	Euclidean distance (OVCAR4)
Cn1c(=O)n(-c2ccc(C(C)(C)C#N)cc2)c2c3cc(-c4cnc5ccccc5c4)ccc3ncc21 [BEZ235 (NVP-BEZ235. Dactolisib)]	3.77	3.79	1.66	2.82	0.961	4.78
N=C1CCCN1Cc1[nH]c(=O)[nH]c(=O)c1Cl.O=c1[nH]c(=O)n([C@H]2C[C@H](O)[C@@H](CO)O2)cc1C(F)(F)F	3.51	3.48	3.37	1.25	3	3.04
CC(=O)Oc1ccccc1C(=O)Nc1ncc([N+](=O)[O-])s1 [Nitazoxanide]	1.27	1.18	1.96	1.68	1.32	1.34
CCc1ccc(OCc2ccccc2C(=O)Nc2ccc3nc(C)cc(N)c3c2)cc1	4.35	4.14	3.63	5.25	5.11	4.53
Cc1cccc(CN2CCN(C(c3ccccc3)c3ccc(Cl)cc3)CC2)c1 (configuration not stated) [Meclizine 2HCl]	1.66	1.27	0.732	1.06	0.511	1.51
NC(=NCCCCCCN=C(N)N=C(N)Nc1ccc(Cl)cc1)N=C(N)Nc1ccc(Cl)cc1 [Chlorhexidine?2HCl]	2.98	3.13	2.18	1.67	2.59	2.56
CCN(CC)CCCC(C)Nc1nc(C)cc(Nc2ccc3nc(C)cc(N)c3c2)n1 (configuration not stated)	0.637	0.976	0.753	0.932	2.01	1.16
OCC1OC(OC2OC(CO)C(O)C(O)C2O)C(O)C(O)C1O [D-(+)-Trehalose Anhydrous]	1.42	1.05	1.04	1.26	0.946	0.855
CN[C@H](CC(C)C)C(=O)N[C@H]1C(=O)N[C@@H](CC(N)=O)C(=O)N[C@H]2C(=O)N[C@H]3C(=O)N[C@H](C(=O)N[C@H](C(=O)O)c4cc(O)cc(O)c4-c4cc3ccc4O)[C@H](O)c3ccc(c(Cl)c3)Oc3cc2cc(c3O[C@@H]2O[C@H](CO)[C@@H](O)[C@H](O)[C@H]2O[C@H]2C[C@](C)(N)[C@H](O)[C@H](C)O2)Oc2ccc(cc2Cl)[C@H]1O [Vancomycin HCl]	0.545	0.761	0.862	0.465	0.611	0.795
N=C(N)N [Guanidine HCl]	0.653	0.962	0.525	0.612	0.512	0.648
C[C@@H](O)[C@H]1C(=O)N2C(C(=O)O)=C(S[C@@H]3CN[C@H](C(=O)N(C)C)C3)[C@H](C)[C@H]12 [Meropenem Trihydrate]	1.26	1.2	0.738	0.87	1.01	0.913
O=C(O)Cc1ccc(-c2ccccc2)cc1 [4-Biphenylacetic acid]	1.14	1.09	1.65	1.66	0.638	1.62
CC(=O)O/N=C1\C(=O)N(Cc2cc(Cl)ccc2Cl)c2ccc(Cl)cc21	0.757	0.621	0.687	0.682	0.571	1.34
C=C1CC[C@@H]2[C@](C)(CO)[C@H](O)CC[C@@]2(C)[C@H]1C/C=C1\C=COC1=O [Dehydroandrographolide]	1	0.867	0.554	0.87	0.517	1.29
CC[C@@H](CO)NCCN[C@@H](CC)CO [Ethambutol 2HCl]	1.58	0.663	1.06	0.73	0.465	1.38
Cc1ccc([C@@H]2O[C@H](CO)[C@@H](O)[C@H](O)[C@H]2O)cc1Cc1ccc(-c2ccc(F)cc2)s1 [Canagliflozin hemihydrate]	1.46	2.27	0.936	1.44	1.06	1.37
CC(=O)OCC1=C(C(=O)O)N2C(=O)[C@@H](NC(=O)CSc3ccncc3)[C@H]2SC1 [Cephapirin Benzathine]	1.51	0.954	0.791	1.16	0.75	0.965
CCc1c2c(nc3ccc(OC(=O)N4CCC(N5CCCCC5)CC4)cc13)-c1cc3c(c(=O)n1C2)COC(=O)[C@]3(O)CC [Irinotecan HCl Trihydrate]	3.01	3.5	4.47	4.08	3.19	3.1
N=C(N)NC(=N)N1CCOCC1 [Moroxydine HCl]	1.5	0.937	1.25	0.666	0.422	1.22

Compound	Euclidean distance (786-O)	Euclidean distance (A549)	Euclidean distance (DU145)	Euclidean distance (FB)	Euclidean distance (HEPG2)	Euclidean distance (OVCAR4)
CC(NC(=O)c1ccccc1/N=C/c1c(O)ccc2ccccc12)c1ccccc1 (configuration not stated) [Sirtinol]	0.539	0.747	0.686	0.99	2.2	0.857
C[C@]12CC[C@@H]3c4ccc(OS(=O)(=O)O)cc4CC[C@H]3[C@@H]1CCC2=O [Estropipate]	0.946	0.41	0.686	0.891	0.623	1.17
COC(=O)Nc1ccc(-c2nc(N3CCOCC3)c3cnn(C4CCN(C(=O)OC)CC4)c3n2)cc1	1.52	2.8	1.17	2.27	1.92	4
C[C@@H]1O[C@@H](O[C@H]2[C@H](Oc3cc(O)c4c(c3)O[C@H](c3ccc(O)cc3)CC4=O)O[C@H](CO)[C@@H](O)[C@@H]2O)[C@H](O)[C@H](O)[C@H]1O [Naringin]	1.25	1.01	0.644	1.2	0.575	1.74
COc1cc(NC(=O)c2ccccn2)ccc1Cl	1.08	0.966	0.845	1.02	0.638	1.19
O=[N+]([O-])c1ccc(O)c2ncccc12 [Nitroxoline]	2.71	2.74	1.76	1.94	1.71	2.24
O=C(O)CCCc1ccccc1 [Sodium Phenylbutyrate]	0.697	0.666	1.02	0.829	0.249	1.01
O=C(OCc1ccccc1)c1ccccc1 [Benzyl benzoate]	0.857	1.28	0.936	0.794	0.831	1.33
NC(=O)/C(=C/n1cnc(-c2cc(C(F)(F)F)cc(C(F)(F)F)c2)n1)c1cncnc1 [Eltanexor (KPT-8602)]	2.1	3.48	2.69	4.12	2.35	3.66
COc1ccc2[nH]c([S+]([O-])Cc3ncc(C)c(OC)c3C)nc2c1 (configuration not stated) [Omeprazole Sodium]	1.03	1.11	2.39	0.71	0.957	1.07
CC[C@H](CO)Nc1nc(NCc2ccccc2)c2ncn(C(C)C)c2n1 [Roscovitine (Seliciclib.CYC202)]	2.13	2.16	1.28	1.32	1.82	1.84
O=C(c1cn(Cc2cncn2Cc2ccc(Br)cc2)cc1-c1cccc2ccccc12)N1CCOCC1	2.26	2.37	1.56	2.75	1.15	1.92
CSCCNc1nc(SCCC(F)(F)F)nc2c1ncn2[C@@H]1O[C@H](COP(=O)(O)OP(=O)(O)C(Cl)(Cl)P(=O)(O)O)[C@@H](O)[C@H]1O [Cangrelor Tetrasodium]	1.09	1.07	0.563	1.25	0.767	0.58
COc1ccnc(C[S+]([O-])c2nc3cc(OC(F)F)ccc3[nH]2)c1OC (configuration not stated) [Pantoprazole sodium]	0.766	0.778	1.1	1.01	1.03	0.752
CCO[C@@H]1OC(=O)C[C@@H]1NC(=O)[C@@H]1CCCN1C(=O)[C@@H](NC(=O)c1ccc(N)c(Cl)c1)C(C)(C)C	0.836	1.87	2.17	1.85	1.04	1.35
CCCCC(=O)N(Cc1ccc(-c2ccccc2-c2nn[nH]n2)cc1)C(C(=O)O)C(C)C.CCOC(=O)C(C)CC(Cc1ccc(-c2ccccc2)cc1)NC(=O)CCC(=O)O (configuration not stated) [Sacubitril/valsartan (LCZ696)]	0.856	0.709	1.24	1.04	0.622	1.01
O=C(NCCN1CCOCC1)Nc1nc2ccc(Sc3nnc4ccc(-c5ccc(F)cc5)nn34)cc2s1	1.21	1.01	1.2	1.23	0.646	1.15
CC(=O)N[C@@H](CS)C(=O)O [Acetylcysteine]	0.996	1.28	1.2	0.709	0.571	1.6
